# Screening data from PubChem BioAssay.
# This is a sample that favours compounds with a hit; in the whole collection about 11% have one here.
# Vaccinia Venus: vaccinia inhibition (Venus reporter); hit rate 0.46% among 330,000; Vaccinia virus Venus reporter expression, fluorescence; Potency, µM (top dose mostly 36.5 µM), most hits filed as inhibitors; calls by dose curve; tested in A549 cells; also: nearly all actives have a fitted effect of over 30% in size
# HCV inh: blocks hepatitis C virus. Potency, µM (highest dose often 41.8 µM), usual class: inhibitors. hit rate 3.4% among 340,000. Huh7.5.1 HCVcc-Cre infection, luciferase reporter, 44 h. AID 651820
#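 Cells seeded at 1,000/well and cultured 4 h, then compounds added followed by HCVcc-Cre virus (~0.5 moi). After 44 h further culture, luciferase substrate was added, plates held 15 min at room temperature, and luminescence read for 15 sec.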
# VACV mCherry inh: inhibitors of vaccinia virus infection (mCherry reporter signal); Vaccinia virus mCherry reporter infection, fluorescence; Potency, µM (top dose mostly 36.5 µM), actives largely listed as inhibitors; hit rate 0.63% among 310,000; calls by dose curve; tested in A549 cells; also: nearly all actives have a fitted effect of over 35% in size
# Pf growth 96h: P. falciparum growth inhibition at 96 hour, primary screen for plastid delayed-death inhibitors | P. falciparum luciferase reporter growth, 96 h | Potency, µM (top dose mostly 28.7 µM), most hits filed as inhibitors | hit rate 6.9% among 320,000 | AID 504834
#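 Luminescence readout: decreased luciferase signal marks inhibited growth of reporter-expressing P. falciparum in infected red cells (2% hematocrit, 0.05% parasitemia final), exposed to compound two generations (96 h, 37 C, 5% CO2).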
# NS1 function inh: blocks influenza NS1 protein function. Potency, µM (series often up to 46.1 µM). hit rate 0.4% among 270,000; calls by dose curve; also: actives are rising curves; nearly all actives have a fitted effect of over 50% in size
#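 OD600 was taken as the measure of yeast growth restored by compound in an NS1-expressing S. cerevisiae strain. Cells had been washed out of glucose medium and diluted 1:100 into galactose -URA medium, pH 6.0.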
# Pf growth 48h: inhibits P. falciparum growth in the first generation, 48 h; P. falciparum luciferase growth in erythrocytes, 48 h; Potency, µM (top dose mostly 28.7 µM), usual class: inhibitors; hit rate 5.9% among 310,000
#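 Luciferase-expressing parasites in RBCs, 2% Hct / 0.1% parasitemia final; RPMI 1640 + 0.5% Albumax; 37 C, 5% CO2, one generation; luminescence read-out, lower signal = inhibition.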
# Numbers stand for hits; . = inactive; ? = inconclusive; / = no result given; [ ] = another dose, or the depositor's remark. Unless noted, calls follow the shape of the dose curve; as a rule, active = well fitted inhibition curve with a large enough effect; inconclusive = small, poorly fitted or top-dose-only effect, or another doubt; inactive = no such curve, though single readings can be large or run the other way.
SMILES,Vaccinia Venus,HCV inh,VACV mCherry inh,Pf growth 96h,NS1 function inh,Pf growth 48h
COC(=O)c1sc2nc(CN3CCOCC3)nc(N3CCOCC3)c2c1C,.,?,.,.,.,10.4µM
O=C(NN=Cc1ccc([N+](=O)[O-])cc1)c1ccncc1,.,.,.,/,/,/
Cc1coc2c(C)c3oc(=O)c(CCC(=O)NCCCN4CCCC4=O)c(C)c3cc12,.,.,.,.,.,?
O=C(CCCN1CCC(n2c(=O)[nH]c3ccccc32)CC1)c1ccc(F)cc1,.,?,.,10µM,/,0.81µM
COc1ccc(CNCCc2cccc(F)c2)c2ccccc12,/,/,/,13µM,.,?
O=C1C2CC=C(Cl)CC2C(=O)N1CCN1CCOCC1 (stereo not drawn),.,.,/,.,.,/
CCc1ccccc1NC(=O)Nc1ccc(F)cc1,.,.,.,?,.,.
COc1ccccc1C(C[N+](=O)[O-])c1c(N)n(C)c(=O)n(C)c1=O (stereo not drawn),/,11.2µM,/,?,.,?
CCCCn1nnc(NC(=O)c2ccc(-c3ccccc3[N+](=O)[O-])o2)n1,.,?,.,8.3µM,.,.
O=C(NC1CN2CCC1CC2)c1ccc(-c2ccc([N+](=O)[O-])cc2)o1 (stereo not drawn),.,?,.,?,.,1.7µM
CCOC(=O)c1c(CSC(=N)N)n(-c2ccccc2)c2cc(Br)c(OC(C)=O)cc12,.,.,?,2.1µM,?,2.9µM
Oc1ccc(-c2[nH]ncc2-c2ccc(Br)cc2)c(O)c1,/,.,/,?,.,?
Cc1cccc2c(C(=O)N3CCN(c4ccccc4)CC3)cc(-c3ccncc3)nc12,.,.,.,?,.,8.28µM
Cc1nn(CC#N)c(=O)n1-c1ccc(C(C)C)cc1,.,.,.,.,.,?
COc1ccc(C(=O)NC2CCCCCC2)cc1S(=O)(=O)N1CCCc2ccccc21,.,?,.,10µM,.,/
CCn1cc(C(=O)O)c(=O)c2cnc(N3CCN(C(=O)Nc4ccccc4)CC3)nc21,/,/,/,/,.,/
Cc1cccc(-n2c(SCC(=O)Nc3ncc(Cl)cc3Cl)nc3ccccc32)c1,.,11µM,3.2µM,4.7µM,.,?
COc1ccc(O)c(C(C)(C)C)c1,.,.,.,.,.,.
COc1ccc(NC(=O)Cc2ccccc2)cc1,/,.,/,?,.,.
CCN(CC)c1ccc(/C=C2/C(=O)ON=C2C)cc1,/,.,/,.,.,.
COCC(=O)Nc1cc(C(=O)N2CCN(C3CCCC3)C(=O)C2)c2c(c1)nc(-c1ccncc1)n2C,.,/,.,/,/,/
CCCCC1NC(=S)N(C2CCCCC2)C1=O (stereo not drawn),.,.,.,.,.,.
CCOC(=O)c1ccc(N2CN(CC)CNC2=S)cc1,.,?,.,.,.,.
Cc1cccc(NC(=O)c2ccc(C3SCC(=O)N3CCc3ccccc3)cc2)c1 (stereo not drawn),?,?,.,.,.,?
COc1ccc(-c2cc(=O)c3c(O)cc(O)cc3o2)cc1,.,13µM,.,.,/,.
SMILES,Vaccinia Venus,HCV inh,VACV mCherry inh,Pf growth 96h,NS1 function inh,Pf growth 48h
CCOc1cccc(N2CCN(CCNC(=O)Nc3ccc(C)cc3)CC2)c1C,/,12.6µM,/,.,.,?
COCCCNc1nc(N)c([N+](=O)[O-])c(Nc2cc(OC)ccc2OC)n1,.,.,.,?,.,.
OC(C#CCN1CCCCC1)(c1ccccc1)c1ccccc1,.,?,.,?,.,.
COCCNC(=O)c1cccc(Nc2nc(-c3ccccc3)c3cc(Cl)ccc3n2)c1,/,10µM,/,?,.,?
CCCn1c(=O)c(C(=O)NCc2ccccc2Cl)c(O)c2ccccc21,.,12.6µM,.,.,.,.
COc1ccc(S(=O)(=O)N2CCCc3ccccc32)cc1OC,.,.,.,.,.,12µM
CCOC(=O)C1CCCN(c2ncnc3c2[nH]c2cccc(OC)c23)C1 (stereo not drawn),/,/,/,/,?,12µM
CC(NC(=O)CCCN1C(=O)c2ccccc2C1=O)c1ccc2c(c1)CCCC2 (stereo not drawn),.,.,/,/,.,.
OC(CNC1CCCCCC1)COc1cccc2ccccc12 (stereo not drawn),?,?,.,2.1µM,.,1.7µM
Cc1nn(Cc2ccccc2)c2sc(C(=O)N3CCN(Cc4ccc5c(c4)OCO5)CC3)cc12,?,?,/,?,.,10µM
O=C(NCCc1c[nH]c2ccccc12)C(=O)NCC1OCCN1S(=O)(=O)c1ccc(F)cc1 (stereo not drawn),.,?,?,?,.,.
CCN1CCS/C1=C\C=C\C1=[N+](CC)CCS1,/,6.31µM,/,.,/,0.928µM
O=S(=O)(c1ccc(F)cc1)N1CCCc2ccccc21,/,/,/,1.7µM,.,.
COc1ccc(S(=O)(=O)N2CC=C(c3ccccc3)CC2)cc1OC,.,/,.,/,/,/
Nc1nc2[nH]cc(CCc3ccc(C(=O)NC(CCC(=O)O)C(=O)O)cc3)c2c(=O)[nH]1 (stereo not drawn),/,/,/,1.3µM,/,0.67µM
COc1ccc(/C(C)=N/NC(=O)c2nnn(-c3nonc3N)c2-c2ccccc2)cc1,.,.,.,.,.,.
O=[N+]([O-])c1ccc(N2CCCC(C(F)(F)F)C2)c2ccncc12 (stereo not drawn),7.9µM,10µM,2.8µM,?,.,13µM
COc1ccc(-c2cc(C(=O)N3CCCCC3)c3ccccc3n2)cc1,.,.,.,.,/,.
COc1ccc(CNC(=O)Nc2cccc(Cl)c2)cc1,.,.,.,10µM,.,.
O=S(=O)(c1ccc2c(c1)OCCO2)N1CCC(O)(c2ccc(Cl)cc2)CC1,.,.,.,9.28µM,.,.
Cc1cc(C(=O)CSc2nnc(N)s2)c(C)n1Cc1cccs1,.,?,.,.,.,.
CC(NS(=O)(=O)c1ccccc1)C(=O)Nc1ccc2c(c1)OCCO2 (stereo not drawn),.,.,.,7.4µM,.,.
Cc1c(O)ccc2cc(S(=O)(=O)c3ccccc3)c(=O)oc12,.,.,.,11.7µM,.,.[0.00184 µM]
CCOC(=O)N1N=C(C)CC1(O)c1ccc(Cl)cc1 (stereo not drawn),.,.,.,.,/,?
Cc1ccc2nc(N3CCOCC3)c(C=O)c(=O)n2c1,.,.,.,.,.,.
COc1ccc(OC)c(CN2CCN(C(=O)[C@@H](NC(=O)c3cccc(C)c3)C(C)C)CC2)c1,.,?,.,?,/,10.4µM
CCOC(=O)C1(C)C=C(Nc2ccc(O)cc2)C(=O)N1c1ccc(O)cc1 (stereo not drawn),.,.,.,10.4µM,.,11.7µM
